Outcome and AC50 data for six compounds are collected here from PubChem BioAssay (EPA / NIEHS).

Inconclusive results are not listed. Activity calls are given as the source filed them. The calls were made as follows, unless noted: active = hit-call score of the fitted dose curve at least 0.9, where 1 is the maximum; inactive = score below 0.9.

Experiment [1] can be described thus: ACEA_ER_80hr: ACEA Biosciences xCELLigence Real-Time Cell Analysis on Estrogen Receptor Agonism for Proliferation (AID 2282667; active = hit-call score of the fitted dose curve at least 0.9, where 1 is the maximum). The note with it: T47D proliferation, impedance (xCELLigence), 80 h. A digest of the protocol: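 Real-time electrical impedance tracked growth of the human breast line T47D, with the 80 h post-dosing value used. Dosing spanned eight 1:4 steps down from a 100 uM final top concentration, run in duplicate.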

A short description of experiment [2]: APR_HepG2_NuclearSize_24hr: Apredica 24-hour HepG2 Assay for Nuclear Size (AID 2282907). The note with it: high-content imaging, actives raise or lower the signal. A digest of the protocol: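 Nuclear size from Hoechst 33342-stained, formaldehyde-fixed HepG2 nuclei imaged by high-content microscopy, after 24 h dosing at ten concentrations from 0.39 to 200 uM in 0.5% DMSO; gain or loss relative to DMSO baseline.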

The nature of experiment [3]: APR_HepG2_CellLoss_24hr: Apredica 24-hour HepG2 Assay for Cell Loss (AID 2282908).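 As to AC50: fit in both directions so a hit may be cell loss or gain.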 The conditions noted are these: high-content imaging. An outline of the steps:
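Nuclei stained with Hoechst 33342 after formaldehyde fixation (3.7%) were imaged at 20x to count cells. Exposure lasted 24 hr, at ten concentrations from 0.39 to 200 uM in duplicate, with 0.5% v/v DMSO. Fit bidirectional, relative to DMSO.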

Experiment [4] can be described thus: APR_HepG2_MicrotubuleCSK_24hr: Apredica 24-hour HepG2 Assay for Microtubule CSK Stabilty (AID 2282909). The note with it: HepG2 microtubule cytoskeleton imaging, actives raise or lower the signal. A digest of the protocol: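 Fixed HepG2 cells were stained for alpha-tubulin and imaged after 24 hr exposure to ten concentrations spanning 0.39–200 uM in 0.5% DMSO. Signal change was fitted in both directions relative to DMSO; taxol was the positive control.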

Experiment [5] in a line: APR_HepG2_MitoticArrest_24hr: Apredica 24-hour HepG2 Assay for Mitotic Arrest (AID 2282910). The note with it: high-content imaging, actives raise or lower the signal. A digest of the protocol: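 HepG2, 24 hr dosing, 0.39–200 uM, 0.5% DMSO final. Formaldehyde-fixed, Triton-permeabilised, anti-phospho-histone H3 plus Hoechst. ArrayScan imaging at 20x; bidirectional fit vs DMSO baseline.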

Experiment [6] is described as follows: APR_HepG2_MitoMembPot_24hr: Apredica 24-hour HepG2 Assay for Mitochondrial Membrane Potential (AID 2282911). The conditions noted are these: imaging, actives raise or lower the signal. A digest of the protocol: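 Cells are dosed for 24 hr across 0.39 to 200 uM with solvent held at 0.5% DMSO. They are then stained with 250 nM MitoTracker Red CMXRos for 30 min, fixed in 3.7% formaldehyde and imaged.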

Experiment [7] can be described thus: APR_HepG2_MitoMass_24hr: Apredica 24-hour HepG2 Assay for Mitochondrial Mass (AID 2282912). The note with it: high-content imaging, actives raise or lower the signal. An outline of the steps: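 Endpoint is MitoTracker Red CMXRos (250 nM, 30 min, pre-fixation) intensity from 20x high-content imaging, nuclei located by Hoechst. Human HepG2 cells received ten concentrations from 0.39 to 200 uM in 0.5% DMSO for 24 hr, duplicate wells. Bidirectional fit relative to DMSO.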

Experiment [8] is described as follows: APR_HepG2_p53Act_24hr: Apredica 24-hour HepG2 Assay for p53 Activation (AID 2282913).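 Also: p53 protein immunofluorescence averaged per cell in HepG2 with Hoechst nuclei.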 The note with it: high-content imaging, actives raise or lower the signal. A digest of the protocol: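 Human HepG2 liver cells; 24 hr cpd treatment, 0.39–200 uM, 0.5% DMSO final. Fixed in 3.7% formaldehyde, permeabilized with 0.5% Triton X-100, stained with anti-p53/Cy5 plus Hoechst 33342. Six images per well at 20x; gain or loss vs DMSO.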

The nature of experiment [9]: APR_HepG2_CellCycleArrest_72hr: Apredica 72-hour HepG2 Assay for Cell Cycle Arrest (AID 2282914). The conditions noted are these: high-content imaging, actives raise or lower the signal. A digest of the protocol:
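Read-out is Hoechst-stained nuclear DNA content measured by automated fluorescence imaging (20x, six images per well), fitted in both directions relative to DMSO. Human HepG2 liver cells received 0.39–200 uM compound for 72 hr at 0.5% v/v DMSO.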

Experiment [10] in a line: APR_HepG2_CellLoss_72hr: Apredica 72-hour HepG2 Assay for Cell Loss (AID 2282915). The note with it: high-content imaging. An outline of the steps: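 HepG2 cells exposed 72 h to compound at 0.39–200 uM (10 concentrations, duplicate) in 0.5% DMSO. Fixed with 3.7% formaldehyde and Hoechst 33342-stained. Imaged at 20x; nuclear count gives cell number, fitted bidirectionally versus DMSO.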

Experiment [11] is described as follows: APR_HepG2_P-H2AX_72hr: Apredica 72-hour HepG2 Assay for H2AX Phosphorylation (AID 2282916).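 Also: phospho-histone H2A.x immunostain intensity per cell marking DNA damage.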 The note with it: imaging, actives raise or lower the signal. A digest of the protocol:
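Phospho-histone H2A.x immunofluorescence, multiplexed with Hoechst and c-Jun, quantified by high-content imaging. Compounds applied to HepG2 for 72 h across ten concentrations (0.39–200 uM, 0.5% DMSO), in duplicate; DMSO baseline.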

Experiment [12] is described as follows: APR_HepG2_MitoMembPot_72hr: Apredica 72-hour HepG2 Assay for Mitochondrial Membrane Potential (AID 2282917). The note with it: imaging, actives raise or lower the signal. A digest of the protocol: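 HepG2 cells dosed 72 hr with compound at 0.39–200 uM in duplicate, 0.5% v/v DMSO final. Mitochondria stained with 250 nM MitoTracker Red CMXRos for 30 min before formaldehyde fixation, imaged by high-content fluorescence; bidirectional fit versus DMSO.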

A short description of experiment [13]: APR_HepG2_MicrotubuleCSK_72hr: Apredica 72-hour HepG2 Assay for Microtubule CSK Stabilty (AID 2282919). The note with it: HepG2 microtubule cytoskeleton, high-content imaging, actives raise or lower the signal. A digest of the protocol:
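HepG2, 72 hr cmpd exposure, 0.39–200 uM (10 pts, duplicate), 0.5% DMSO. 3.7% formaldehyde fix, 0.5% Triton perm, anti-alpha-tubulin/Cy5 plus Hoechst. HCS fluorescence intensity; bidirectional fit vs DMSO baseline; taxol as positive control.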

A short description of experiment [14]: APR_HepG2_P-H2AX_24hr: Apredica 24-hour HepG2 Assay for H2AX Phosphorylation (AID 2282920). The note with it: high-content imaging, actives raise or lower the signal. A digest of the protocol: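 HepG2, 24 hr, cpd 0.39–200 uM (10 conc, duplicate), DMSO 0.5% v/v final. Fix 3.7% formaldehyde, Triton X-100 permeabilize, anti-phospho-H2A.x 1:200 + Hoechst 2 ug/mL. Imaged, bidirectional fit vs DMSO.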

A short description of experiment [15]: APR_HepG2_StressKinase_72hr: Apredica 72-hour HepG2 Assay for Stress Kinase (AID 2282921). The note with it: HepG2 stress kinase (phospho-c-Jun) imaging, actives raise or lower the signal. A digest of the protocol:
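Stress kinase signal is phospho-c-Jun immunofluorescence (1:500 primary, Cy3 secondary) in fixed, permeabilized human HepG2 cells imaged at 20x. Exposure lasted 72 hr over ten concentrations from 0.39 to 200 uM, 0.5% DMSO, in duplicate. Bidirectional fit versus DMSO.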

A short description of experiment [16]: APR_HepG2_StressKinase_24hr: Apredica 24-hour HepG2 Assay for Stress Kinase (AID 2282922). The conditions noted are these: HepG2 stress kinase (phospho-c-Jun) imaging, actives raise or lower the signal. An outline of the steps:
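Read-out: phospho-c-Jun immunofluorescence (Cy3 secondary) quantified by high-content imaging at 20x, nuclei defined by Hoechst 33342. Human HepG2 liver cells dosed 24 hr, 0.39–200 uM, DMSO 0.5% v/v; gain or loss of signal fitted relative to DMSO.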

Experiment [17] is described as follows: APR_HepG2_MitoMass_72hr: Apredica 72-hour HepG2 Assay for Mitochondrial Mass (AID 2282924).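 Also: MitoTracker Red CMXRos stain intensity per cell imaged as mitochondrial mass.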 The note with it: high-content imaging, actives raise or lower the signal. An outline of the steps: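 Read-out: MitoTracker Red fluorescence intensity from automated imaging (20x, six fields per well) in human HepG2 liver cells. Dosing ran 72 hr, 0.39–200 uM, 0.5% DMSO; bidirectional curve fitting versus DMSO baseline.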

The nature of experiment [18]: APR_HepG2_NuclearSize_72hr: Apredica 72-hour HepG2 Assay for Nuclear Size (AID 2282925). The note with it: high-content imaging, actives raise or lower the signal. An outline of the steps:
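Read-out: nuclear diameter from Hoechst 33342 images (ArrayScan, 20x, six fields/well), via cell-cycle image analysis. HepG2 were dosed 0.39–200 uM for 72 hr in 0.5% DMSO. Bidirectional fit relative to DMSO.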

Experiment [19] is described as follows: APR_HepG2_CellCycleArrest_24hr: Apredica 24-hour HepG2 Assay for Cell Cycle Arrest (AID 2282905).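 Also: cell cycle arrest scored as ratio of 2N to 4N nuclear DNA content.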 The conditions noted are these: imaging, actives raise or lower the signal. A digest of the protocol:
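After 24 h exposure at 0.39–200 uM in 0.5% DMSO, fixed cells received Hoechst 33342 staining. Imaging quantified per-nucleus DNA content; gain or loss fitted against DMSO controls.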

Experiment [20] is described as follows: APR_HepG2_MitoticArrest_72hr: Apredica 72-hour HepG2 Assay for Mitotic Arrest (AID 2282918). The note with it: high-content imaging, actives raise or lower the signal. An outline of the steps:
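Read-out is phospho-histone H3 immunofluorescence with Hoechst nuclear segmentation, imaged at 20x. Human HepG2 liver cells received ten concentrations (0.39–200 uM, final DMSO 0.5% v/v) for 72 hr before fixation. Gain or loss of signal was fitted relative to DMSO.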

Consider `CC(=O)c1ccccc1`, for which the outcome in experiment [1], in experiment [2], in experiment [3], in [4], in experiment [5] and in [6] was inactive. The result in experiment [7], in [8], in [9], in experiment [10], in [11] and in experiment [12] was inactive. For the same compound, the compound was called inactive in [13], in [14], in experiment [15], in experiment [16], in experiment [17] and in [18].
Regarding `CCCCCOC(C)=O`, the call in experiment [1], in [19], in [2], in experiment [3], in experiment [5] and in [6] was inactive. In addition, the compound was called inactive in experiment [7], in experiment [9], in [10], in experiment [11], in [12] and in experiment [13]. Besides, the compound was called inactive in experiment [14], in [15], in experiment [16], in experiment [17] and in experiment [18].
The term AC50 denotes the concentration at which the activity in the assay is half-maximal. For `CCCCN1C(=O)[C@@H]([C@H](O)C2CCCCC2)NC(=O)C12CCN(Cc1ccc(Oc3ccc(C(=O)O)cc3)cc1)CC2`, the result in experiment [1], in experiment [19], in experiment [2], in [6], in experiment [7] and in experiment [8] was inactive. The compound was called inactive in experiment [9], in [12], in experiment [13], in experiment [16], in experiment [17] and in experiment [18]. Moreover, the AC50 in [3] was 48300 nM (active); in [5], 59800 nM (active); in [10] it was 48100 nM (active); in [11], 46400 nM (active); in experiment [14], 67800 nM (active); in [15], 39900 nM (active).
Consider `Cc1ncc([C@@H](CCCCCCc2ccc3c(n2)NCCC3)CC(=O)O)cn1`, for which the compound was classed as inactive in experiment [1], in [2], in experiment [3], in experiment [4], in experiment [6] and in experiment [9]. Moreover, the result in [12], in experiment [15], in experiment [16] and in experiment [17] was inactive. Also, the half-maximal activity concentration (AC50) in experiment [5] was 39.2 nM (active); in [7] it was 180 nM (active); in experiment [10], 944 nM (active); in [11], 39.1 nM (active); in [13] it was 534 nM (active); in [14], 45.9 nM (active). In experiment [18], the AC50 was 39.8 nM (active).
On to `CCc1cccc(CC)c1N`, for which the result in [1], in experiment [2], in experiment [3], in [4], in [5] and in experiment [6] was inactive. For the same compound, the result in experiment [7], in experiment [8], in experiment [9], in experiment [10], in [11] and in experiment [12] was inactive. The compound was classed as inactive in experiment [13], in experiment [14], in experiment [15], in [16], in [17] and in experiment [18].
Regarding `CCCCCCCC/C=C\CCCCCCCC(=O)OC[C@@H](O)[C@H]1OC[C@H](O)[C@H]1O`, the result in experiment [1], in [2], in experiment [3], in experiment [4], in experiment [5] and in [6] was inactive. For the same compound, the compound was classed as inactive in experiment [7], in experiment [8], in experiment [9], in [10], in experiment [11] and in experiment [12]. Moreover, the compound was called inactive in [20], in experiment [13], in experiment [14], in [15], in experiment [16] and in experiment [17]. Also, the compound was called inactive in [18].
